# Shown are actives, neighbours in structure and some others; about 12% of the full set was active somewhere.
# LASV entry inh: qHTS for Inhibitors of binding or entry into cells for Lassa Virus; 300,000 tested, 1.2% active; Lassa virus pseudotype entry inhibition, cell reporter; AID 540256, 2011; Potency, µM (titrated, usually from 37.9 µM), hits mostly inhibitors; calls by dose curve; tested in HEK293 cells; note: nearly all actives have a fitted effect of over 50% in size
# Cycloheximide cs: Cycloheximide Counterscreen for Small Molecule Inhibitors of Shiga Toxin. cell reporter, cycloheximide protein synthesis inhibition counterscreen. max response, %. 300,000 tested, 12% active. AID 2314, 2010; in the data active = max response mostly above about 13%, no sharp cut-off; inactive = mostly below about 14%; note: read at 38.3 µM for the half of the compounds with a filed dose
# Marburg entry inh: qHTS for inhibitors of binding or entry into cells for Marburg Virus. Marburg virus pseudotyped entry inhibition, cell reporter. Potency, µM (doses to about 37.8 µM), actives largely listed as inhibitors. 300,000 tested, 1.8% active. AID 540276, 2011; calls by dose curve; tested in HEK293 cells
# Shiga inhibitor: A qHTS for Small Molecule Inhibitors of Shiga Toxin; AID 2315, 2010; Vero cells, Shiga toxin protein synthesis inhibition reporter; inhibition, % at 38.7 µM; 290,000 tested, 9.2% active; in the data active = inhibition mostly above about 28%, no sharp cut-off; inactive = mostly below about 43%
# A number is an active result; 0 = inactive; ? = inconclusive; - = no result given; + = active, no number.
SMILES,LASV entry inh,Cycloheximide cs,Marburg entry inh,Shiga inhibitor
Cc1cc(NC(=O)/C=C/c2cccc(F)c2)n(-c2nc3ccccc3[nH]2)n1,0,0,0,0
O=C(Nc1nncs1)c1ccc2c(c1)OCO2,0,21.8,0,55.0
C/C(=N\Nc1nc2ccccc2[nH]1)c1ccc(C)o1,0,37.8,?,29.9
O=C(COC(=O)/C=C/c1ccc(OC(F)F)cc1)Nc1ccc2[nH]c(=O)[nH]c2c1,0,-,0,-
O=C(COCc1cc(-c2cccs2)on1)Nc1cccc(O)c1,0,-,-,-
O=C(/C=C/c1ccc(Cl)cc1Cl)Nc1cccc(S(=O)(=O)NC2=NCCCCC2)c1,0,26,0,13
COc1ccc(-c2nc(-c3ccc(Br)cc3)no2)c(OC)c1,0,39,?,197
CCc1ccc(NC(=O)C(=O)NCCN2CCN(Cc3ccc([N+](=O)[O-])cc3)CC2)cc1,0,11,?,0
c1ccc2nc(-c3nccs3)ccc2c1,0,28,0,96
COc1ccc(NC(=O)c2ccccc2SC)cc1,0,54,0,67
COCCNC(=O)c1ccccc1-c1nc(-c2ccccc2OC)no1,?,15,0,0
CC1CCCCN1S(=O)(=O)c1ccc(C(=O)Nc2sccc2C(N)=O)cc1 (configuration not stated),-,56,-,60
CS(=O)(=O)c1nc(-c2ccccc2)cc(C(F)(F)F)n1,?,0,6.3µM,0
CCN1CCN(C(=O)Cc2ccc(C)cc2)CC1,-,22,-,0
O=C(O)c1ccc(COc2ccc3c(c2)CCC3)cc1,?,25,?,54
COC(=O)c1c(-c2cccs2)csc1NC(=O)c1ccc(Cl)cc1,?,-,0,-
O=C(Nc1cccc(O)c1)c1cc(-c2cccs2)on1,0,30,?,77
CC(=O)c1c(C)[nH]c(C(=O)NC(C)c2ccccc2)c1C (configuration not stated),-,0,-,0
COC(=O)C1=C(CN2CCCc3ccccc32)NC(=O)NC1c1ccc(F)cc1 (configuration not stated),?,0,?,101
NNC(=O)c1cccc(COc2ccc(Br)cc2)c1,?,67.7,?,148.7
O=C(CSc1nc2ccccc2o1)Nc1ccc(Cl)cc1,0,22,0,83
O=C1c2ccccc2C(=O)N1CCc1c[nH]c2ccccc12,?,48,0,95
CC1Oc2ccccc2N(CC(=O)NC2CCCCC2)C1=O (configuration not stated),0,0,0,0
COC(=O)c1ccc(OS(=O)(=O)c2ccc(NC(C)=O)cc2)cc1,0,0,?,0
Cc1cc(C(=O)Nc2cccnc2)no1,0,0,0,0
SMILES,LASV entry inh,Cycloheximide cs,Marburg entry inh,Shiga inhibitor
Cc1ccc(OCC(=O)NC(=S)Nc2ccc(Br)cn2)cc1,-,0,-,0
CC(CCCC(C)(C)O)NCc1cn[nH]c1-c1ccc2c(c1)OCO2 (configuration not stated),0,0,0,0
Cc1ccccc1-c1nc(-c2ccc(NC(=O)c3cccs3)cc2)no1,0,46,?,82
COc1ccc(Nc2ccccc2N)cc1,0,0,?,43.6
COc1cccc2c(=O)c3c([nH]c12)OC(C)(C)C3,0,-,0,-
Cc1ccc(OC(=O)c2oc3ccc(F)cc3c2C)c(C)c1,0,35,?,0
CCC(=O)C1CCCN(C(=O)c2ccc(OC3CCN(C(=O)CCOC)CC3)cc2)C1 (configuration not stated),0,0,0,0
Cc1cc(=O)oc2cc(NC(=O)C3COc4ccccc4O3)ccc12 (configuration not stated),?,0,?,0
O=C(N/N=C/c1cn(-c2ccccc2)nc1-c1cccs1)c1ccc(Cl)cc1,?,0,?,0
COC(=O)Nc1nc(C)c(C(=O)c2ccccc2)s1,?,0,?,0
COC(=O)c1ccc(COC(=O)CNS(=O)(=O)c2ccc(C)cc2)cc1,0,33,0,81
CC(C)C(=O)c1cn(CC(=O)NCc2ccco2)c2ccccc12,0,30,0,58
O=S(=O)(N/N=C/c1cn(Cc2ccccc2)c2ccccc12)c1ccccc1,0,0,0,51
O=C(CCN1C(=O)/C(=C/c2ccc(F)cc2)SC1=S)N[C@@H](CO)Cc1ccccc1,-,0,-,0
COc1ccc(-n2cnc3cc(C(=O)NC4CCCCCC4)ccc32)cc1,0,-,-,-
COc1ccc(-c2cc3ccc(O)cc3oc2=O)cc1OC,0,32,0,68
CC(C)ON(C(C(=O)NO)C(C)C)S(=O)(=O)c1ccc(-c2ccccc2)cc1 (configuration not stated),-,0,-,0
Cc1cccc(NCCNc2cccc(C)c2)c1,0,18.4,0,0
Cc1ccc(NC(=S)N(CCCN2CCCC2)Cc2cccn2Cc2ccc(Cl)cc2)cc1C,?,0,?,0
COc1ccc(CN(CC2CCCO2)C(=O)c2cc3ccccc3oc2=O)cc1 (configuration not stated),-,0,-,0
O=C(COc1ccc2ccccc2c1)Nc1ccccc1C(=O)O,-,20,-,0
CCOc1ccccc1NC(=O)Cn1c(=O)n(CC(=O)NCc2ccccc2Cl)c(=O)c2sccc21,0,-,?,-
C(=N\Nc1nc2ccccc2[nH]1)/c1ccccc1,0,49,0,76
CC(C)OC(=O)CC(=O)CSc1nc2c(cc1C#N)CCCCCC2,0,0,0,0
COc1ccccc1N=C1NC(=O)/C(=C/c2ccc(N(C)C)cc2)S1,-,40.8,-,56.1
SMILES,LASV entry inh,Cycloheximide cs,Marburg entry inh,Shiga inhibitor
Cc1ccc(NN2C(=O)C=C(c3ccccc3)C2=O)cc1,?,0,11µM,0
Nc1cc(C(=O)c2cccs2)ccc1Cl,0,17,0,0
Cc1cc(C)cc(N(CC(=O)NCc2ccc(F)cc2)C(=O)c2snc(C(N)=O)c2N)c1,?,0,?,0
CCCCOc1ccc(-c2nc(/C=N/c3nccs3)c(O)o2)cc1,0,0,?,0
CC(NC(=O)c1c(F)cccc1Cl)c1ccc(-n2ccnc2)cc1 (configuration not stated),-,0,-,0
O=C(Nc1ccc(-c2noc(-c3ccccc3F)n2)cc1)c1cccs1,0,46,0,71
C/C(=N\OCC(=O)OC(C)C(=O)Nc1ccc(C(N)=O)cc1)c1ccc2c(c1)OCO2 (configuration not stated),0,0,?,0
C/C(=N\NC(=S)Nc1ccccc1C)C1Cc2ccccc2C(=O)O1 (configuration not stated),0,40,?,0
Cc1nnc(SCc2ccc(F)cc2Cl)s1,?,41,0,69
COc1ccc(C)cc1NC(=O)C1CCCN(S(=O)(=O)c2ccc3c(c2)oc(=O)n3C)C1 (configuration not stated),0,-,0,-
Cc1cc(F)ccc1NC(=O)C1CCN(C(=O)c2cnn(-c3ccccc3)c2-n2cccc2)CC1,0,-,0,-
O=C(Nc1ccc(Nc2ccccc2)cc1)c1ccc(Br)cc1,-,0,-,0
O=S(=O)(c1ccc(F)cc1)c1nc(-c2ccccc2F)oc1N1CCCCC1,0,0,0,0
Cc1ccc(Nc2ccc(-n3ccnc3)nn2)cc1C,?,22.4,0,0
O=C1[C@@H]2CSC(c3ccc(Cl)cc3)N2C(=O)N1c1ccccc1 (some centres not stated),0,-,0,-
O=C(CCc1nnc(-c2ccc3c(c2)OCO3)o1)NC(c1ccccn1)C(F)(F)F (configuration not stated),0,38,0,64
O=C(COC(=O)C1=COCCO1)Nc1cc(Cl)c(Cl)cc1Cl,0,-,0,-
CC1=C(C)C(=O)C(N2CCOCC2)=CC1=O,-,0,0,0
COc1ccc(COc2ccc3c(C)cc(=O)oc3c2)cc1,-,66.6,-,133.7
CC1(C)N=C(c2ccccc2)C(c2ccccc2)=N1,0,-,0,-
Cc1onc(-c2ccccc2)c1C(=O)NC(=S)NNC(=O)c1ccc(O)cc1,?,0,?,0
